# Measurements taken from PubChem BioAssay AID504321 (NMMLSC, 2011).
# Values without a mark were called inactive. Calls of active or inactive are those of the source.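 Rule for the calls: active = GFP response vs DMSO above 150% with enough events counted; inconclusive = fewer than 70 events counted for a yeast strain; inactive = the rest.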
# Experiment: yeast MEP2-GFP fusion level changes, TOR pathway – flow cytometry, third cherry pick, S. cerevisiae, confirmation (AID 504321);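 note: median per-cell GFP fluorescence by flow cytometry across all yeast cells; ratio of sample to DMSO median GFP so 100% equals the DMSO level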
# Settings: S. cerevisiae MEP2-GFP strain, 3 h, at 10 µM, hits give high values
row,SMILES,GFP response vs DMSO
1,COc1ccccc1Nc1nc(NCCO)nc(N)c1[N+](=O)[O-],105%
2,COc1ccc(NC(=O)O/N=C2/CCCc3ccc(OC)cc32)cc1,112%
3,CC(=O)Nc1ccc(-c2nc3ccccc3o2)cc1,110%
4,Cc1cccc(Nc2cc(=O)[nH]c(=O)[nH]2)c1,108%
5,CCN(CC)C(=O)Oc1ccnc2cc(Cl)ccc12,110%
6,COc1ccccc1Nc1nc(NCCCN(C)C)nc(N)c1[N+](=O)[O-],112%
7,CCN(CC)c1ncnc2ccc(Br)cc12,114%
8,CSc1ccccc1OCc1cc(C(=O)N2CCN(C)C(c3ccccc3)C2)no1 (centres undefined),103%
9,OCc1ccc(O)c2ncccc12,99%
10,COc1cccc2c(O)cc(=O)n(C)c12,108%
11,O=C(N/N=C/c1ccccc1F)c1cccc2ccccc12,108%
12,Nc1ccc(O)c2c1C(=O)c1ccccc1C2=O,112%
13,Nc1cc(C(=O)O)c(N)c2c1C(=O)c1ccccc1C2=O,110%
14,O=C(O)c1ccccc1-c1ccccc1C(=O)Nc1ccc(-c2nc3cc(Cl)ccc3o2)cc1,116%
15,COCCCNc1nc(N)c([N+](=O)[O-])c(Nc2ccccc2OC)n1,110%
16,C[n+]1cccc2c(Br)ccc([O-])c21,114%
17,FC(F)Oc1cccc2cccnc12,110%
18,O=C(O)CCCCCNc1ncnc2ccc(Br)cc12,101%
19,C/C(=N\NC(=O)c1ccccc1)c1ccccc1F,116%
20,Nn1cnc2c(c1=O)C1(CCCCC1)Cc1ccccc1-2,116%

row,SMILES,GFP response vs DMSO
1,C=CCNc1ncnc2ccccc12,114%
2,O=C(N/N=C/c1ccccc1)c1cccc2ccccc12,103%
3,COc1cccc2c(=O)c(C(=O)O)c[nH]c12,116%
4,Cc1cc(C)c(NC(=O)CC(=O)c2ccccc2)c(Cl)c1,105%
5,Cc1ccc(Nc2cc(=O)[nH]c(=O)[nH]2)cc1C,114%
6,O=C(Nc1cccc2ccccc12)ON=C1CCCCC1,121%
7,CCC(=O)Nn1cnc2c(c1=O)C1(CCCCC1)Cc1ccccc1-2,110%
8,CSc1nc(S(C)(=O)=O)nc2[nH]c(=O)[nH]c12,110%
9,C[n+]1cccc2cccc([O-])c21,116%
10,O=C(O)c1ccc2cccnc2c1O,101%
11,COc1cccc(N/C=C/C(=O)c2ccc(Cl)cc2)c1,114%
12,Cc1nc(Nc2ccc(Br)cc2Br)c([N+](=O)[O-])c(=O)[nH]1,112%
13,O=C1c2ccccc2C(=O)c2c1cccc2N(CCO)CCO,108%
14,O=C(Nc1ccc(-c2nc3ccccc3o2)cc1)c1cccnc1,103%
15,COc1ccc(Nc2nc(NN)nc(C)c2[N+](=O)[O-])cc1,101%
16,Cc1cccc(N/C=C/C(=O)c2ccc(Cl)cc2)c1,112%
17,Cc1ccc2c(Cl)cc(Cl)c(O)c2n1,168% (active)
18,CC1=NNC(=O)/C1=C\c1cn(-c2ccccc2)nc1-c1ccc(F)cc1,131%
19,Cc1ccc(C(=O)/C=C/Nc2cccc(O)c2)cc1,116%
